NFkB binder = binders of NF-kB p50 subunit, primary screen, biochemical, small molecule microarray, anti-His fluorescence. Nuclear factor NF-kappa-B p105 subunit (Homo sapiens), P19838. hit rate 1.3% among 17,000. calls only. anti-His fluorescence binding;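 active means spot fluorescence over background significantly raised, with a chance value under 7% in all four replicate spots of the compound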;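 further: probe protein is his-tagged human p50 processed subunit at 1 µg/ml; raw spot fluorescence signals with no normalization applied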
Target sequence (P19838 1-433 limits assumed): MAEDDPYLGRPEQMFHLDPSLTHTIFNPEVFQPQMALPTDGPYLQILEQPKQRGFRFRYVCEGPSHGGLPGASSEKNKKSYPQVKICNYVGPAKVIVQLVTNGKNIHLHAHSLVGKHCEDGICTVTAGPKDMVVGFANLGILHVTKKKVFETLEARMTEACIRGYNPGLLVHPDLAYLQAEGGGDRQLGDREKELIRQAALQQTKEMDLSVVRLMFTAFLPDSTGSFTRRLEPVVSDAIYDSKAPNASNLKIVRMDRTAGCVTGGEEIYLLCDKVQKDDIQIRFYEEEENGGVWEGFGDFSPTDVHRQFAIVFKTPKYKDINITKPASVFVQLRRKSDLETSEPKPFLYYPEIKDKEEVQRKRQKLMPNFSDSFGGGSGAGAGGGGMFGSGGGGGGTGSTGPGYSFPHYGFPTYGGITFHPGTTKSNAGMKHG
p53 mut binder = binders of human mutant p53, primary screen, biochemical, small molecule microarray, anti-GST fluorescence | mutant tumor protein p53 (GST-tagged), Homo sapiens | small molecule microarray binding | calls only | hit rate 0.4% among 17,000 | AID 624136, 2012;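 active means compounds whose four printed spots each glow above background more than chance allows, each with a p-value under 7%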
c-Myc SMM = binders of human c-Myc, primary screen, biochemical, small molecule microarray, anti-His fluorescence; calls only; His-c-Myc binding; hit rate 1.5% among 17,000;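 active means spot fluorescence over background with P-value below 7% in all four replicate spots, showing protein binding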;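 further: score is binary with 100 for all four spots passing and 0 otherwise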
STAT3 binder = STAT3 binders, primary screen, biochemical, small molecule microarray, single point, set 2 | Signal transducer and activator of transcription 3 (Homo sapiens), P40763 | hit rate 0.2% among 17,000 | calls only | His-STAT3 binding, anti-His fluorescence;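 active means compounds whose four printed spots each show fluorescence over background unusually high for their array block, chance value under 7%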
* = called active by the depositor; i = inactive; + = active, no number. Rows were chosen to be rich in hits. Some 2.5% of all compounds tested hit in one or more screens of this group.

SMILES	NFkB binder	p53 mut binder	c-Myc SMM	STAT3 binder
O=C(Nc1sc2c(c1C(=O)NCc1ccco1)CCC2)c1sc2ccccc2c1Cl	i	i	+	i
COC(=O)c1ccccc1NC(=O)Cn1c(=O)n(C)c(=O)c2ccccc21	i	i	i	i
COc1ccc(NC(=O)Nc2ccc3c(c2)C(=O)N([C@@H](C)CO)C[C@@H](C)[C@H](CN(C)C(=O)Nc2ccc4c(c2)OCO4)O3)cc1	i	i	i	i
O=C1c2ccccc2C(=O)N1CC1CCN(Cc2cccc(OCCO)c2)CC1	i	i	+	i
O=C1O[C@@H](c2ccccc2)[C@@H](c2ccccc2)N2[C@@H](c3ccc(OCCO)cc3)[C@]3(C(=O)Nc4ccccc43)[C@@H](C(=O)O)[C@H]12	i	i	i	i
Cc1nnc(SCC(=O)Nc2cccc(I)c2)s1	i	i	i	i
COc1ccc(NC(=O)N(C)C[C@@H]2Oc3ncc(-c4cccc(C(F)(F)F)c4)cc3C(=O)N([C@H](C)CO)C[C@@H]2C)cc1	i	i	i	i
C[C@H](CO)N1C[C@H](C)[C@H](CN(C)S(=O)(=O)c2ccccc2)Oc2ncc(C#Cc3ccc(C(F)(F)F)cc3)cc2C1=O	i	i	+	i
C[C@@H]1CCCCO[C@H](CN(C)C(=O)CCC(F)(F)F)[C@@H](C)CN([C@H](C)CO)C(=O)c2cc(NC(=O)c3ccncc3)ccc2O1	i	i	i	i
CC(C)(C)NS(=O)(=O)c1ccc(NC(=O)COc2ccc3ccccc3c2Br)cc1	i	i	i	i
NC(=O)NCC#Cc1ccc2c(c1)[C@]1(C(=O)N2)[C@H](C(=O)N2CCCCCCC2)[C@H]2C(=O)O[C@H](c3ccccc3)[C@H](c3ccccc3)N2[C@@H]1c1ccc(O)cc1	i	+	+	i
C[C@@H]1CN([C@H](C)CO)C(=O)c2cc(NS(=O)(=O)c3ccc(Cl)cc3)ccc2O[C@H]1CN(C)C	i	i	i	i
COC(=O)c1ccccc1NC(=O)c1ccc(NC(=O)COc2ccccc2)cc1	i	i	i	i
CN(C)CCCNc1oc(-c2ccccc2F)nc1C#N	i	i	+	i
O=C1NC(=O)c2cc(Nc3ccc(F)cc3)c(Nc3ccc(F)cc3)cc21	i	+	i	i
C[C@@H]1CCCCO[C@H](CN(C)C(=O)Nc2ccc(C(F)(F)F)cc2)[C@H](C)CN([C@H](C)CO)C(=O)c2cc(NS(C)(=O)=O)ccc2O1	i	i	+	i
Cc1ccc(S(=O)(=O)NC(Cc2c[nH]c3ccccc23)C(=O)O)cc1 (configuration not stated)	i	i	i	i
C[C@H](NC[C@H](O)CP(=O)(O)CC1CCCCC1)c1ccc(Cl)c(Cl)c1	i	i	i	i
C[C@@H]1CN([C@H](C)CO)C(=O)c2cccc(NC(=O)C3CCOCC3)c2O[C@H]1CN(C)S(=O)(=O)c1cccs1	i	i	i	i
C=CCn1c(SCC(=O)O)nnc1-c1cccc(C)c1	i	i	+	i
C[C@H]1CCCCO[C@H](CN(C)C(=O)CCC(F)(F)F)[C@@H](C)CN([C@@H](C)CO)C(=O)c2cc(NC(=O)c3ccncc3)ccc2O1	i	i	i	i
C[C@H]1CCCCO[C@@H](CN(C)C)[C@@H](C)CN([C@@H](C)CO)C(=O)c2cc(N(C)C)ccc2O1	i	i	i	i
COc1ccc(NC(=O)Nc2ccc3c(c2)C(=O)N([C@H](C)CO)C[C@H](C)[C@@H](CN(C)Cc2ccc(C(=O)O)cc2)O3)cc1	i	i	i	i
C[C@@H]1CN([C@@H](C)CO)C(=O)c2cccc(NC(=O)NC3CCCCC3)c2O[C@@H]1CN(C)C(=O)Nc1ccc(C(F)(F)F)cc1	+	i	+	i
OC1c2ccccc2-c2c3c(cc4c2C1NCC4)OCO3 (configuration not stated)	+	i	+	i
SMILES	NFkB binder	p53 mut binder	c-Myc SMM	STAT3 binder
C[C@@H]1CCCCO[C@@H](CN(C)Cc2ccc(C(=O)O)cc2)[C@H](C)CN([C@H](C)CO)C(=O)c2cc(NC(=O)Nc3ccc(C(F)(F)F)cc3)ccc2O1	+	i	i	i
C[C@@H]1CN([C@H](C)CO)C(=O)Cc2cc(N(C)C)ccc2O[C@H]1CN(C)S(=O)(=O)c1cccs1	i	i	i	i
COC(=O)c1cccc2nc3c(C(C)O)cccc3nc12 (configuration not stated)	i	i	+	i
COc1ccccc1CN1CCN(Cc2cccnc2)CC1	i	i	+	i
COCc1c(Br)c(C)nc(OCC(=O)O)c1C#N	+	i	+	i
C[C@H](CO)N1C[C@H](C)[C@H](CN(C)S(C)(=O)=O)OCCCC[C@H](C)Oc2ccc(NS(=O)(=O)c3ccccc3)cc2C1=O	+	i	i	i

Screens from PubChem BioAssay.
